Laboratory results as given in PubChem BioAssay AID504660 (National Center for Advancing Translational Sciences (NCATS), 2011).
About 3,700 (1%) of roughly 360,000 compounds were called active. The sample holds actives, similar compounds and a random draw of the others, so the mix is not that of the screen. Unmarked numbers belong to inactive results. No stated cut-off is given here; in the data, active means activation above about 30%; inactive means the rest.
Further: 0% is about no effect.

These compounds were tested against D(1A) dopamine receptor (Homo sapiens) (UniProt P21728) (assay: Allosteric Agonists of the Human D1 Dopamine Receptor: qHTS). Conditions: HEK293 T-REx D1 cells, calcium flux, agonist mode; at 2 µM; hits give high values.
Sequence of D(1A) dopamine receptor (Homo sapiens) (P21728 whole entry, looked up): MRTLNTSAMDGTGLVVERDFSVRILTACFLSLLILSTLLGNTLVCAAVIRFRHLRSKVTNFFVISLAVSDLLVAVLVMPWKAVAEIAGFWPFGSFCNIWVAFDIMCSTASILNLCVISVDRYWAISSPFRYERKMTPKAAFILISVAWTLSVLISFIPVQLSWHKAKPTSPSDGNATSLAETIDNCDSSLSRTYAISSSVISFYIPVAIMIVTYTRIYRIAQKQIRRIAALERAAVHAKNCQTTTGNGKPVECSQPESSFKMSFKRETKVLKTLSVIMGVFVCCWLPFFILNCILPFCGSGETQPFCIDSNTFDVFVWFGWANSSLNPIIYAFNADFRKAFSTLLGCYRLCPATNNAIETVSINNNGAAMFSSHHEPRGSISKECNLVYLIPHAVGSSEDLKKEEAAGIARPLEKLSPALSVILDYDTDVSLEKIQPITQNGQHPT
Summary of the method: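 Agonism was scored from calcium flux recorded over 180 s (1 read/s) after pintool compound addition, following a 10-cycle baseline. Cells were inducible force-coupled HEK293 TREx D1, plated overnight at 30 C and loaded with no-wash calcium dye.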
With O=C(NCc1ccc2c(c1)CCN2C(=O)c1ccccc1)Nc1cc(F)ccc1F the activation was 2.32%.
CCOc1cc(CNC(=O)c2sc3ncnc(N(C)C4CCCCC4)c3c2C)ccc1OC showed an activation of 2.38%.
In the case of Cc1ccc(-c2cc(N)n(Cc3cccc(Cl)c3)n2)cc1, the activation is reported as -0.135%.
COc1ccc(OC)c(NC(=O)CSC2=Nc3ccccc3C3=NC(CC(=O)NCc4ccc(F)cc4)C(=O)N23)c1 (configuration not stated) gave an activation of -0.058%.
In the case of Cc1nc(C(=O)NCc2ccccc2)sc1C1(C)CC(c2cccnc2)=NO1 (configuration not stated), the activation is reported as 41.4% (active).
CCCCCn1c(=O)[nH]c2cc(C(=O)Nc3cc(C)cc(C)c3)ccc2c1=O was tested, and the activation was 0.484%.
With C=CCOc1cccc(CNCc2cccnc2)c1 the activation was 3.75%.
With Cn1nnnc1SCCCNCc1cccc(OCc2ccc(Cl)cc2)c1 the activation was 74.4% (active).
In the case of CCCn1c2ccccc2c2cnn(CC(=O)NCC3CCN(Cc4ccc(C)cc4)CC3)c(=O)c21, the activation is reported as 32% (active).
For CC1(c2ccc(Cl)cc2)NC(=O)N(CC(=O)c2ccc3c(c2)OCO3)C1=O (configuration not stated), the activation was 53.1% (active).
CCCCCOC(=O)c1ccc(N2C(=O)C3C4C=CC(C4)C3C2=O)cc1 (configuration not stated) was tested, and the activation was 19.5%.
Work on CC(=O)c1cccc(NC(=O)CSc2nc3c(c(=O)[nH]2)CCC3)c1 yielded an activation of 1.96%.
Work on Cc1ccc(C)c(NC(=O)C2CCCN(S(=O)(=O)c3cn(C)cn3)C2)c1 (configuration not stated) yielded an activation of -0.383%.
CCOc1ccc(CNC(=O)Cn2cc3c(n2)-c2c(oc(C(=O)N4CCCC4)c2C)CC3)cc1 gave an activation of 0.642%.
For CCc1cccc(NC(=O)CN(c2ccc(C)c(C)c2)S(=O)(=O)c2ccsc2C(=O)OC)c1, the activation was 3.48%.
For CC(=O)Nc1cc(C(=O)NCc2ccc(F)cc2)ccc1Sc1ccc(F)cc1, the activation was -2.57%.
Compound CCN(CC)CCN(C(=O)c1ccc(N2C(=O)CCC2=O)cc1)c1nc2cc3c(cc2s1)OCO3 has an activation of 5.63%.
With CCOC(=O)c1ccc(CN(Cc2ccccc2)S(=O)(=O)c2ccc(Cl)cc2)cc1 the activation was 18.5%.
With CCN(Cc1ccccc1)Cc1c(O)ccc2c(=O)c(-c3ccc(Cl)cc3Cl)coc12 the activation was -1.31%.
Work on Cc1ccc(CN2CCC(n3nccc3NC(=O)CCCc3ccccc3)CC2)o1 yielded an activation of 1.76%.
With O=C(CNC(=O)c1ccccc1F)c1ccc(Br)cc1 the activation was -0.969%.
CCc1cccc(NC(=O)c2cc(-c3ccccc3)n[nH]2)c1 showed an activation of 12.3%.
In the case of CCc1ccccc1N1C(=O)CN(S(=O)(=O)CC)CC1(C)C(=O)NC1CCCCC1 (configuration not stated), the activation is reported as 0.155%.
COc1cccc(C(=O)NC2=NC(c3ccc(N(C)C)cc3)CC(=O)N2)c1 (configuration not stated) was tested, and the activation was -0.763%.
In the case of CC(=O)c1ccc(NC(=O)c2nc(-c3ccc(C)cc3)n3c2CCCCC3)cc1, the activation is reported as 2.3%.
With Cc1ccc(-c2nn(-c3ccccc3)cc2/C=C2\SC(=S)N(CCCCCC(=O)O)C2=O)o1 the activation was 44.7% (active).
Compound Cc1cc2c(s1)c1cnn(Cc3c(F)cccc3Cl)c(=O)c1n2C has an activation of 0.794%.
Work on CCOc1ccc(CNCCSc2nnnn2C)cc1 yielded an activation of -0.463%.
O=C(OCCN=C1NS(=O)(=O)c2ccccc21)c1cccc([N+](=O)[O-])c1 showed an activation of 3%.
For CCCCCCCCCCOC(=O)Cn1c(COc2cccc(OC)c2)[n+](C)c2ccccc21, the activation was 116% (active).
With CCCN(C(=O)Cn1cc(S(=O)(=O)N2CCN(c3ccccc3F)CC2)c2ccccc2c1=O)c1cccc(C)c1 the activation was 5.13%.
Compound O=C(CCc1ccccc1)Nc1ccc(NC(=O)C2CC2)nc1 has an activation of 5.75%.
COC(=O)c1cc(C(=O)CSc2nc(C)cc(C)n2)ccc1O was tested, and the activation was 257% (active).
N#Cc1c(-c2cccs2)nc(SCC(=O)c2ccc(Br)cc2)[nH]c1=O gave an activation of 27.1%.
In the case of CC(CCc1ccccc1)NC(=O)COC(=O)c1ccc(F)cc1 (configuration not stated), the activation is reported as 10.8%.
Compound CCOc1ccccc1NC(=O)Cn1c(=O)n(Cc2ccco2)c(=O)c2sc3ccccc3c21 has an activation of 0.44%.
In the case of COc1ccc(-c2nc3ccc(C(=O)NCc4ccc(C)cc4)cc3nc2-c2ccc(OC)cc2)cc1, the activation is reported as -0.317%.
With Oc1ccc(-c2nc3ccc(Cl)cn3c2Nc2ccc3c(c2)OCO3)cc1 the activation was 2.27%.
With Cc1ccc2nsnc2c1NC(=O)c1ccccc1[N+](=O)[O-] the activation was 6.33%.
Cc1cccc(Nc2cc(C)nc(-n3nc(C)cc3C)n2)c1 gave an activation of -1.13%.
For Cc1cc(C)c2sc(NC(=O)c3ccc(S(=O)(=O)N4CCCC4)cc3)nc2c1, the activation was -0.497%.
Cc1ccc(S(=O)(=O)N2CCC(C(=O)Nc3cc(C)ccc3C)CC2)cc1 showed an activation of 1.28%.
With c1ccc2c(c1)OCC(CNc1ncnc3nc[nH]c13)O2 (configuration not stated) the activation was 182% (active).
In the case of COc1cccc(CNCCSc2nnnn2C)c1OCc1ccccc1Cl, the activation is reported as 4.2%.
In the case of COc1ccc(NC(=O)Cn2c(=O)cc(C)c3c(C)nn(-c4cccc(Cl)c4C)c32)cc1OC, the activation is reported as 0.131%.
In the case of O=C(NCCCN1CCOCC1)c1ccc2c(c1)N(Cc1cccc(F)c1)C(=O)c1ccccc1S2, the activation is reported as 37.5% (active).
Compound COc1cccc(NC(=O)C(=O)NCC(c2ccc3c(c2)OCO3)N2CCN(C)CC2)c1 (configuration not stated) has an activation of 5.73%.
Compound COc1ccc(-c2nc3scc(CCNS(=O)(=O)c4cc(F)ccc4OC)n3n2)cc1OC has an activation of -4.62%.
COc1ccc(C(=O)Nc2onc3c2CCCC3)cc1 was tested, and the activation was -1.07%.
Work on CCCOc1ccc(C(=O)Nc2ccc3oc(-c4cccc(Cl)c4Cl)nc3c2)cc1 yielded an activation of 1.7%.
COc1cc(Br)cc2cc(S(=O)(=O)c3ccccc3)c(=O)oc12 showed an activation of 2.11%.
Work on O=C(CCN1C(=O)COc2ccccc21)NCCCN1CCN(c2ccc(F)cc2)CC1 yielded an activation of -0.0538%.
CC(C)c1ccc(Cn2c(COc3ccccc3)nc3ccccc32)cc1 was tested, and the activation was 32.7% (active).
With CC(=O)N1CCc2cc(Br)cc(S(=O)(=O)CCC(=O)NCCc3ccc(Cl)cc3)c21 the activation was 1.1%.
With CC(=O)c1ccc(NC(=O)CSc2nnc(NC(=O)Nc3ccccc3)s2)cc1 the activation was 2.71%.
In the case of O=C(Nc1ccccc1C(F)(F)F)c1cc(-c2ccc(O)cc2)on1, the activation is reported as 76.6% (active).
With Cc1ccc(-n2c(SCC(=O)Nc3cccc(F)c3)nc3c(oc4ccccc43)c2=O)cc1C the activation was 4.64%.
